# A selection: hits, their analogues and other compounds. The true share with any hit is near 9.3%.
# Htt clearance = compounds clearing mutant huntingtin protein. HeLa Exon1htt(103Q)mCFP, aggregate imaging; zero = plate's median compound well. 0.42% of 47,000 active. inhibition, % at 1.5 µM;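 active = inhibition of aggregate fluorescence above about 70%, also judged a hit by eye on the cell image, limit read from the data, passing the limit was not always enough; inconclusive = no rule stated for this call; inactive = not judged a hit on image review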;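 also: cells exposed to compound for three days before fixation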
# M1 antagonist = antagonists of rat M1 muscarinic receptor; P08482; CHO-M1 cells, Fluo-4 calcium, ACh EC80 antagonist mode; hits give low values; B-score at 10 µM; 3.4% of 64,000 active;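 active = calcium fluorescence response, raw or row-and-column corrected B-score, differing from the plate sample mean either way at a set confidence level, mostly lower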
# A340 absorber = compounds absorbing at 340 nm. AID 708. compound absorbance at 340 nm, fold over control. 65,000 tested, under 10 active. fold change at 10 µM;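 active = at 10 µM dose, initial 340 nm absorbance at least 2 fold that of control wells; inactive = change under 2 fold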;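 also: initial absorbance extrapolated from kinetic A340 decline of NADH oxidation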
# NADH enzymes = blocks coupling enzymes of NAD/NADH assays; coupled PK/LDH NADH assays, four targets; IC50, µM (doses to about 10 µM), for the others: top-dose inhibition; 0.02% of 65,000 active;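 active = single-dose screening hits from any of four coupled enzyme assays that gave an IC50 when retested across doses; inconclusive = no clear call, values can overlap the other calls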;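 also: the DPM-DC format reads NADH fluorescence rather than 340 nm absorbance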
# M1 ag = agonists of M1 muscarinic receptor; 3% of 64,000 active; CHO-M1 cells, Fluo-4 calcium fluorescence, agonist mode; hits give high values; AID 626; B-score at 10 µM;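 active = fluorescence rise, raw or as B-score row- and column-corrected plate score, outside the 99.7% band of its plate's samples, either direction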
# Fluor 339 460 = intrinsic fluorescence of library compounds, ex339/em460 – biochemical, MLSMR library, data from DPM-DC assay, artefact control, profiling panel | compound autofluorescence, ex339/em460 nm, NADH buffer; hits give high values; 1 = no-compound wells, NADH background | fluorescence fold increase at 10 µM | 5.5% of 65,000 active;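 active = at 10 µM, mean starting fluorescence two-fold or more over control wells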;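 also: signal is the first read of a kinetic run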
# M1 ag confirm = rat M1 muscarinic agonism, confirmation. 19% of 1,700 active. CHO-M1 cells, Fluo-4 calcium fluorescence, agonist mode; actives lie on both sides. fluorescence change (max-min) at 10 µM. shares compounds with M1 ag;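 active = fluorescence change differs from the solvent-only DMSO control mean at a set confidence level in both duplicate runs; inconclusive = differs from solvent-only control mean in just one of two runs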;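 also: an EC20 dose of acetylcholine follows compound addition during the same imaging run; raw fluorescence intensity difference in instrument units with no normalization to controls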
# M4 ag counter = rat M4 muscarinic agonism, M1 counter-screen; shares compounds with M1 ag; fluorescence change (max-min) at 10 µM; 9% of 1,700 active; CHO M4/Gqi5 cells, Fluo-4 calcium fluorescence, agonist mode; actives lie on both sides;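 active = fluorescence change differing from the plate's solvent-only control wells at 99.7% confidence in both duplicates, whether higher or lower; inconclusive = differs from solvent controls in only one of two duplicates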
# Target sequence (P08485 whole entry, looked up): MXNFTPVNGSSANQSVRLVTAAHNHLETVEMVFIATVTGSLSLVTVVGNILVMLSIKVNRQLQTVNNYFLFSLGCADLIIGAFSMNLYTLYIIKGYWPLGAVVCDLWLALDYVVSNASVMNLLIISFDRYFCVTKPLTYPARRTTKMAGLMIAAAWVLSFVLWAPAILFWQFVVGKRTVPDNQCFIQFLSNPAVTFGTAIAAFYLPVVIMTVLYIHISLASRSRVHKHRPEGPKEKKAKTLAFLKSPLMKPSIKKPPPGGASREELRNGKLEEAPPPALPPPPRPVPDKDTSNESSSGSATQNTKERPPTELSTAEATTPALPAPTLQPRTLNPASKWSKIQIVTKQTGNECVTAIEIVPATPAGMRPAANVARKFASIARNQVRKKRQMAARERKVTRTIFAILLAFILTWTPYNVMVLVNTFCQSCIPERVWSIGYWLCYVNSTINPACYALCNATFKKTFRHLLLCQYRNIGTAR
# An asterisk follows results filed as active; ? = inconclusive; · = no result shown.
SMILES,Htt clearance,M1 antagonist,A340 absorber,NADH enzymes,M1 ag,Fluor 339 460,M1 ag confirm,M4 ag counter
COc1ccc2c(C)nc(Nc3nc(C)cc(=O)[nH]3)nc2c1,·,0.15,1.1,2%,-0.24,1.1,·,·
Cc1cc(C(=O)NCCCN2CCN(C3CCCCC3)CC2)n(-c2ccccc2)n1,-46,-0.55,1,1%,32*,1.1,13,?
Cc1ccc(C)n1-c1ccc(N2CCOCC2)c(Br)c1,-13,·,·,·,·,·,·,·
COc1ccc(OC)c(NC(=O)CSc2nnc(Cn3nnc4ccccc43)n2C)c1,-31,·,·,·,·,·,·,·
Cc1cc(=O)oc2ccc(OC(=O)c3cccc(S(=O)(=O)N4CCOCC4)c3)cc12,-3,-0.6,1,0%,4.8*,1.1,?,-38
CCC(C(=O)Nc1nnc(-c2ccco2)s1)c1ccccc1 (configuration not stated),34,-0.19,1.1,4%,-0.34,1.4,·,·
CCCSc1nc(N2CCCC2)c2c(c1C#N)CC(C)(C)OC2,·,-0.53,1.1,1%,-1.2,1.2,·,·
O=C(NCc1ccccn1)C(F)(F)C(F)(F)C(=O)NCc1ccccn1,38,1,1.1,6%,0.5,1.1,·,·
CCCCNc1c(C(=O)OCC)c(=O)[nH]c2ccccc12,·,0.6,1.1,4%,0.032,1.1,·,·
O=C(Nc1cccc(NC(=O)c2ccc(-c3cccc(Br)c3)o2)c1)c1ccco1,56,-1.8,1,4%,7.8*,1.3,?,-74
CCCSc1nnc(NC(=O)Nc2ccc(F)cc2)s1,·,-0.88,1,6%,3.4*,1.1,-7.2,-14
CC(=O)c1ccc(OCC(O)CN2CCN(c3ccccn3)CC2)cc1 (configuration not stated),·,0.12,1,3%,0.3,1.1,·,·
Nc1c(C(=O)OCC2CCCO2)c2nc3ccccc3nc2n1-c1ccc2c(c1)OCCO2 (configuration not stated),-32,-0.2,1.1,10%,5.9*,1.9,-12,?
COc1ccc(N=c2oc3c(OC)cccc3cc2C(=O)NCc2ccco2)c(OC)c1,-3,-0.02,1.1,4%,-0.37,1.1,·,·
Cc1nn(-c2ccccc2)c(N2CCCC2)c1/C=N/n1cnc2scc(-c3ccccc3)c2c1=O,1,-2.4*,1.1,2%,9.1*,3.5*,5.6,-15
Cc1nc(Nc2ncc3c(n2)CCCC3=O)nc2ccccc12,·,0.66,1.1,2%,0.92,1.1,·,·
COc1ccc2c(c1OC)C(=O)N1c3ccccc3C(=O)N(c3ccc(F)cc3)C21 (configuration not stated),-2,-1.7,1,3%,13*,1.1,-13,-27
Cc1ccc(C(C(=O)NC2CCCCC2)N(Cc2cccnc2)C(=O)C2COc3ccccc3O2)o1 (configuration not stated),·,0.074,0.98,7%,0.58,1.1,·,·
Clc1ccc(OCCN2CCN(c3ncnc4sccc34)CC2)cc1,·,-3.3*,0.98,6%,4.5*,1.1,15,-21
CC(NC(=O)NC12CC3CC(CC(C3)C1)C2)C1CCCO1 (configuration not stated),·,-0.15,1,3%,1.5,1.1,·,·
Cc1ccc2nc(NC(=O)c3cccs3)sc2c1,·,1,1.1,3%,0.91,1.5,·,·
Cc1cc(SCC(=O)OCC(=O)N2CCN(C(=O)c3ccco3)CC2)c(C)cc1Br,1,0.11,1,8%,4.1*,1,-5.5,-11
CC(C)CCn1c(Br)nc2c1c(=O)n(CC(N)=O)c(=O)n2C,·,0.4,1.1,1%,0.4,1.1,·,·
CCC1Oc2ccc(C)cc2N(CC(=O)NCCN2CCCCCC2)C1=O (configuration not stated),9,0.55,1,8%,-0.66,1.1,·,·

# Bioassay records from PubChem.
